D1 ag – Allosteric Agonists of the Human D1 Dopamine Receptor: qHTS; hit rate 1% among 360,000; activation, % at 2 µM; HEK293 T-REx D1 cells, calcium flux, agonist mode; D(1A) dopamine receptor (Homo sapiens), P21728; in the data active = activation above about 30%; note: 0% is about no effect
Target sequence (P21728 whole entry, looked up): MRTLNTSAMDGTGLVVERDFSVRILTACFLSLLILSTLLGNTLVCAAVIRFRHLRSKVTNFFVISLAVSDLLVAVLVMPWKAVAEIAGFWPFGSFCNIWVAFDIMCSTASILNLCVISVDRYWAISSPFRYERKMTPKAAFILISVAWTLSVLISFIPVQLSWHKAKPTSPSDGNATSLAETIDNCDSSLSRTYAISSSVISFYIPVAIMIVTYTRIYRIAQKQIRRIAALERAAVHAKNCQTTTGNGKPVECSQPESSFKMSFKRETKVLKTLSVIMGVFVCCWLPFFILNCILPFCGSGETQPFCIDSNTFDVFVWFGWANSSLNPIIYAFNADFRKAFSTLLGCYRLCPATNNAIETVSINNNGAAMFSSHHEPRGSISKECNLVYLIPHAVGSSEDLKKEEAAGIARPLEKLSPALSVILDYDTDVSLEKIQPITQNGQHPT
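Inducible HEK293 T-REx D1 cells, force-coupled to calcium signalling, were plated at 4000 cells/well with tetracycline and held overnight at 30 C. After no-wash calcium dye loading, compound-evoked calcium rise over 180 s flagged agonists.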
D1 antagonist – Antagonist of Human D 1 Dopamine Receptor: qHTS; D(1A) dopamine receptor (Homo sapiens), P21728; HEK293 TREx D1 cells, calcium flux, dopamine EC80; stronger effect = lower value; activity change, negative = inhibition, % at 10 µM; hit rate 3.2% among 360,000; AID 504652, 2011; in the data active = activity change below about -30%; note: % is set by controls: 0 for no effect and ±100 for the full control effect
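Compound effects on dopamine-evoked calcium signalling were measured in tetracycline-induced HEK293 Trex D1 cells. Dopamine at EC80 followed a 180 s compound pre-read, and fluorescence was tracked kinetically for 180 s more.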
D1 PAM – Potentiators of Human D1 Dopamine Receptor: qHTS; HEK293 TREx D1 cells, calcium flux, dopamine EC20 potentiation; potentiation, % at 10 µM; D(1A) dopamine receptor (Homo sapiens), P21728; hit rate 0.036% among 360,000; AID 504651, 2011; in the data active = potentiation above about 30%; note: 0% is about no effect
D3 antag – qHTS of D3 Dopamine Receptor Antagonist: qHTS; D3R cells, DiscoveRx beta-arrestin luminescence, antagonist mode; stronger effect = lower value; hit rate 2.5% among 360,000; max response, negative = inhibition, %; D(3) dopamine receptor (Homo sapiens), P35462; AID 652054, 2013; in the data active = max response below about -50%; inconclusive = no clear call, values can overlap the other calls; note: % is set by controls: 0 for no effect and ±100 for the full control effect
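Cells plated overnight at 1500 cells/well, then exposed to library compounds with dopamine controls for 90 minutes at 37 degrees C. DiscoveRx reagent added for 30–60 minutes at room temperature; luminescence read, quantitative HTS format.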
Chronic BCR inh – qHTS Assay to Find Inhibitors of Chronic Active B-Cell Receptor Signaling. hit rate 0.05% among 340,000. ABC-DLBCL IkBa-CBG/CBR reporter, luminescence ratio, 4 h. Potency, µM (highest dose often 46.1 µM), for the others: at the highest dose activity change, negative = inhibition, usual class: inhibitors; active = well fitted inhibition curve with a large enough effect in the signal ratio, with a control signal flat, not every such curve was filed as active; inconclusive = small, poorly fitted or top-dose-only effect, or effect the other way, or a change in a side signal; the % refers to the signal ratio;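 note: potency is the fitted concentration of half-maximal effect; plate controls were basal doxycycline-induced cells for no effect and cells given 10 µM MG132 for full effect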
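Cell line TMD8 (human ABC DLBCL), stably expressing tet-inducible CBG68-IkBa fusion and CBR; IMDM/0.5% FBS; cpd up to 46 uM; dox induction, 4 h, 37C/5% CO2; dual luminescence; green/red ratio; MG132 control.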
D3 ag – qHTS of D3 Dopamine Receptor Agonist: qHTS; D3R DiscoveRx beta-arrestin cells, luminescence, 90 min; AID 652048, 2013; hit rate 0.58% among 410,000; max activation, %; D(3) dopamine receptor (Homo sapiens), P35462; in the data active = max activation above about 30%; note: 0% is about no effect
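Agonist mode: compounds and dopamine controls were applied to plated cells for 90 min at 37 degrees C after an overnight attachment at 1500 cells/well. Luminescent read-out followed 30 - 60 minutes at room temperature with DiscoveRx detection reagent.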
* marks the source's active call; other numbers are inactive results; ? = inconclusive; · = not tested or not shown; [ ] = remark or other dose. Hits are enriched below; roughly 6% of the tested compounds scored in any of these assays.

SMILES | D1 ag | D1 antagonist | D1 PAM | D3 antag | Chronic BCR inh | D3 ag
CCn1c(C)cs/c1=N\S(=O)(=O)c1ccccc1 | 0.6 | 6.9 | 2.4 | -22.4 | -3.4% | -13.7
COc1cc(O)c(C(CCN2CCN(c3ccccc3)CC2)c2ccc3c(c2)OCO3)c(OC)c1 (configuration not stated) | 1.2 | -76.3* | -13.1 | -107.7* | -1.9% | -62.6
O=C(COc1ncnc2ccccc12)NCc1ccc2c(c1)OCO2 | 0.0 | 5.3 | -1.4 | 14.9 | -5.8% | -4.3
CN(Cc1ccc(Cl)c(Cl)c1)C(C(=O)NCc1ccccc1)c1ccco1 (configuration not stated) | · | · | · | -16.2 | · | -0.5
COc1ccc(CNCc2cccc(Cl)c2)cc1 | 14.2 | -0.7 | -8.3 | -50.5* | 0.5% | -13.5
Cc1ccc(N(C)S(=O)(=O)c2cccc(C(=O)Nc3ccc(N4CCOCC4)cc3)c2)cc1 | 3.4 | -39.3* | -7.3 | 0.2 | -5.6% | -4.3
Cc1ccc(S[C@@H](CCN2CC[C@H](O)CCC2=O)c2ccccc2)cc1 | 0.2 | -31.0* | -3.1 | 0.0 | -8.3% | 5.0
N#CCCN(C(=O)COC(=O)c1ccc(CNS(=O)(=O)c2ccc(F)c(Cl)c2)cc1)c1ccc(F)cc1 | 7.2 | -32.8* | 1.4 | 1.4 | 2.3% | 2.6
CCN(CC)CC(=O)N1c2ccccc2Sc2ccccc21 | 6.6 | -25.5 | 1.4 | -16.4 | 4.6% | -7.4
Clc1ccccc1C(c1ccccc1)(c1ccccc1)n1ccnc1 | 6.3 | -34.3* | 4.8 | -27.6 | ? | 0.0
O=C1OC2(CCCCC2)CC2=C1C1O[C@](CCCCN3C(=O)c4ccccc4C3=O)(Cc3ccccc31)O2 | 3.3 | -9.1 | -3.2 | · | 13.0%[9.22 µM] | ·
O=C(Cn1c(=O)n(-c2ccc(Cl)cc2)c(=O)c2sc3ccccc3c21)NC1CCCC1 | 2.6 | 7.4 | 0.0 | · | · | -5.1
CCCCn1c(N)c(N(Cc2ccccc2OC)C(=O)c2c(CC)noc2C)c(=O)[nH]c1=O | 1.0 | -44.2* | 4.6 | 5.0 | 0.2% | -1.6
Cc1cc(C(=O)N/N=C/C(Cl)=C/c2ccccc2)c(C)o1 | 4.0 | -32.6* | -4.2 | -11.5 | ? | -15.6
CC1CCc2cc(F)ccc2N1C(=O)CSc1nnc2c(n1)[nH]c1ccc(F)cc12 (configuration not stated) | 13.5 | -36.5* | -8.3 | 5.0 | 20.7% | -4.0
O=c1oc2c(CN3CCCCC3)c(O)ccc2cc1-c1nc2ccccc2[nH]1 | 136.0* | -17.8 | -1.9 | 9.2 | -6.3% | 1.0
Cc1ccccc1-c1nc(CN2CCC(C(=O)NCCC3=CCCCC3)CC2)c(C)o1 | 31.2* | -28.4 | -5.4 | ? | -0.1% | -0.2
Cc1cc(NC(=O)n2ncc3c(C)cccc32)ccc1Br | -0.8 | 4.9 | -2.0 | · | · | 3.1
COCCCNCCCCOc1ccc(C)cc1[N+](=O)[O-] | 3.3 | 0.4 | -13.8 | -69.5* | -7.8% | -33.6
CCc1cc(=O)oc2c(C)c(OCC(=O)NCC3CCC(C(=O)O)CC3)ccc12 (configuration not stated) | 2.8 | -65.6* | -12.6 | 14.4 | -26.4% | 25.7
CC(=O)Nc1ccccc1-c1nc2ccccc2n(C(C)C(=O)Nc2cccc(C)c2C)c1=O (configuration not stated) | -0.1 | -6.5 | -1.6 | · | · | -13.9
Cc1ccccc1CNC(=O)c1cnc2sc(N3CCOCC3)nn2c1=O | 0.7 | 11.9 | -3.1 | · | · | 4.1
CCN(CC)P(=O)(Nc1ccc(C)cc1Br)c1ccc(N(C)C)cc1NC(=O)c1ccco1 (configuration not stated) | -0.1 | 9.4 | -2.1 | -59.8* | ? | -16.5
O=C(c1ccc(F)cc1)N1CCN(CCc2ccncc2)CC1 | 1.9 | -8.6 | -0.2 | · | · | -34.4
CCOC(=O)C1=C(COC(=O)CC(C)c2ccccc2)NC(=O)NC1C (configuration not stated) | -0.3 | -9.7 | -6.6 | -0.8 | 2.0% | 1.2
SMILES | D1 ag | D1 antagonist | D1 PAM | D3 antag | Chronic BCR inh | D3 ag
O=C(Cn1cnc2onc(-c3ccc(F)cc3)c2c1=O)Nc1ccc(F)c(Cl)c1 | 4.6 | -10.3 | 6.0 | · | · | 0.0
Cc1ccc(S(=O)(=O)N(C)c2ccc3c(c2)C(=O)c2ccccc2-3)cc1 | · | · | · | -24.7 | · | -9.8
N#CCc1nc2ccc(S(=O)(=O)N3CCOCC3)cc2s1 | 39.0* | 9.0 | 1.2 | -19.9 | 2.2% | -13.8
Cc1ccc(NC(=S)N2CCN(Cc3ccccc3)CC2)cc1 | 0.8 | -18.6 | -1.4 | 0.4 | -20.0% | 2.9
Cc1cccc(N2C(=O)N(Cc3cc(=O)n4ccccc4n3)c3ccccc3S2(=O)=O)c1 | 0.3 | -68.6* | 3.4 | · | ? | -15.4
CCOc1ccc(-c2c(C(=O)N/N=C(\C)c3cccs3)nnn2-c2nonc2N)cc1 | 43.6* | 32.8 | -2.6 | 6.8 | 8.3% | 0.0
Cc1cccc(NC(=S)NC2CC3CCC(C2)N3Cc2ccco2)c1C (configuration not stated) | 1.5 | -21.1 | -2.9 | -13.6 | -8.1% | -11.0
CC(C)CCn1c(SCc2c(F)cccc2Cl)nc2ccsc2c1=O | 1.7 | -15.6 | 3.8 | · | 10.3% | 5.6
Cc1cscc1-c1ccc(C(=O)Nc2c(C)cccc2C)o1 | · | · | · | -22.8 | · | -13.2
Cc1nn(-c2ccccc2)c2sc(C(=O)Nc3ccc(Cl)cc3Cl)cc12 | -1.4 | -82.8* | 2.9 | · | · | 4.8
O=C(CNc1cccc(S(=O)(=O)N2CCCCCC2)c1)Nc1cccc([N+](=O)[O-])c1 | 8.2 | -32.3* | -10.8 | -6.0 | 1.6% | 0.7
O=C(NCCN1CCC(n2c(=O)[nH]c3ccccc32)CC1)c1cccc(Cl)c1 | · | · | · | -98.2* | · | -12.4
O=C(Nc1ccc2c(c1)OCCO2)C1C(c2ccccc2)=Nc2ccccc2N1C(=O)c1cccnc1 (configuration not stated) | · | · | · | 1.1 | · | 3.5
COc1ccc(-n2nc([N+](=O)[O-])c(=NC3CCN(Cc4ccccc4)CC3)n2O)cc1 | -1.0 | 6.5 | 1.9 | -50.7* | 3.6% | -12.4
Cc1nnc(SCC(=O)NC2CC2)s1 | 1.4 | -47.6* | -1.1 | -12.9 | -2.3% | -4.4
O=C(c1n[nH]c(=O)c2ccccc12)N1CCOCC1 | -0.4 | -15.9 | -4.0 | -59.3* | -0.7% | -6.2
Clc1ccc(SCCCCN2CCNCC2)cc1 | 119.8* | -44.6* | -4.2 | -2.2 | ? | -3.9
Cc1cc(C)nc(/N=C(\N)Nc2ccc(OCc3ccccc3)cc2)n1 | 102.2* | -38.1* | 0.8 | -5.5 | -17.3% | -5.2
C=C(C)C1CC=C(CN2CC(C)OC(C)C2)CC1 (configuration not stated) | 0.8 | -18.7 | -2.8 | 0.0 | -11.1% | -9.9

From PubChem BioAssay
